Several values for one entry are separate records, joined by “and”; a condition that tells them apart may be missing. Equal values may be shown once. Out of some 5,500 compounds screened, about 2,000 (36%) were called active. Inconclusive results (about 18%) are left out. Rule as the data show it: active = normalized growth mostly below about 0.91 (no sharp cut-off); inconclusive = no clear call, values can overlap the other calls; inactive = mostly above about 0.92. The list shows a part of the results.
Assay: chemical genetic growth profiling, strain panel (AID 1159580);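 also: tested at 20 µM; growth read once vehicle control cultures reached saturation at 30 °C; 1 = growth at the plate median or of vehicle wells; lower values mean less growth of the strain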
Conditions: S. cerevisiae deletion strains, growth OD

Measured: normalized growth

CN1CCC(OC(c2ccccc2)c2ccccc2)CC1
inactive: locus YAL013W, strain DEP1, hits give low values 0.98 | locus YAL021C, strain ccr4, hits give low values 0.974 | locus YAL026C, strain drs2, hits give low values 0.972 | locus YAL030W, strain snc1, hits give low values 0.987 | locus YBL061C, strain skt5, hits give low values 1 | locus YBR009C, strain hhf1, hits give low values 0.983 | locus YBR021W, strain FUR4, hits give low values 0.985 | locus YBR023C, strain chs3, hits give low values 1.02 | locus YBR171W, strain sec66, hits give low values 0.99 | locus YBR229C, strain ROT2, hits give low values 0.977 | locus YBR231C, strain swc5, hits give low values 0.976 | locus YBR279W, strain paf1, hits give low values 1.01 | locus YCL011C, strain gbp2, hits give low values 0.998 | locus YCL016C, strain dcc1, hits give low values 1.04 | locus YCL029C, strain bik1, hits give low values 0.995 | locus YCL061C, strain MRC1, hits give low values 1 | locus YCL069W, strain vba3, hits give low values 0.973 | locus YCR088W, strain abp1, hits give low values 0.989 | locus YDL005C, strain med2, hits give low values 0.975 | locus YDL035C, strain GPR1, hits give low values 1.03 | locus YDL040C, strain nat1, hits give low values 0.975 | locus YDL074C, strain BRE1, hits give low values 0.976 | locus YDL101C, strain DUN1, hits give low values 0.973 | locus YDL134C, strain PPH21, hits give low values 1.02 | locus YDL185W, strain tfp1, hits give low values 0.984 | locus YDL192W, strain arf1, hits give low values 0.983 | locus YDR001C, strain nth1, hits give low values 0.984 | locus YDR069C, strain doa4, hits give low values 0.977 | locus YDR101C, strain arx1, hits give low values 0.987 | locus YDR137W, strain rgp1, hits give low values 1.03 | locus YDR159W, strain sac3, hits give low values 0.969 | locus YDR162C, strain NBP2, hits give low values 1.01 | locus YDR195W, strain ref2 0.973 | locus YDR297W, strain sur2, hits give low values 0.988 | locus YDR318W, strain mcm21, hits give low values 0.978 | locus YDR334W, strain swr1, hits give low values 0.982 | locus YDR335W, strain msn5, hits give low values 0.996 | locus YDR388W, hits give low values 0.992 | locus YDR392W, strain spt3, hits give low values 0.935 | locus YDR502C, strain sam2, hits give low values 1.01 | locus YEL003W, strain gim4, hits give low values 0.956 | locus YEL037C, strain rad23, hits give low values 0.97 | locus YEL061C, strain CIN8 (second series), hits give low values 0.965 | locus YEL061C, strain CIN8, hits give low values 0.995 | locus YER015W, strain faa2, hits give low values 0.99 | locus YER016W, strain bim1, hits give low values 0.977 | locus YER110C, hits give low values 0.972 | locus YER111C, strain swi4, hits give low values 0.984 | locus YER155C, strain BEM2 (second series), hits give low values 0.977 | locus YER155C, strain BEM2, hits give low values 0.988 | locus YER167W, strain BCK2, hits give low values 0.99 | locus YFR010W, strain ubp6, hits give low values 0.963 | locus YGL078C, strain dbp3, hits give low values 0.985 | locus YGL086W, strain mad1, hits give low values 0.987 | locus YGL167C, strain pmr1, hits give low values 1 | locus YGL173C, strain kem1, hits give low values 0.994 | locus YGL227W, strain vid30, hits give low values 0.983 | locus YGL240W, strain doc1, hits give low values 0.982 | locus YGL248W, strain PDE1, hits give low values 0.964 | locus YGL253W, strain hxk2, hits give low values 0.987 | locus YGR078C, strain PAC10, hits give low values 0.985 | locus YGR135W, strain pre9, hits give low values 0.951 | locus YGR252W, strain gcn5, hits give low values 0.925 | locus YHR013C, strain ard1, hits give low values 0.994 | locus YHR027C, strain rpn1, hits give low values 0.993 | locus YHR030C, strain SLT2, hits give low values 0.998 and 0.996 | locus YHR079C, strain IRE1 (second series), hits give low values 0.991 | locus YHR079C, strain IRE1, hits give low values 1.02 | locus YHR094C, strain hxt1, hits give low values 0.998 | locus YHR129C, strain ARP1, hits give low values 0.99 | locus YHR142W, strain chs7, hits give low values 1.01 | locus YHR200W, strain rpn10, hits give low values 0.987 | locus YIL066C, strain RNR3, hits give low values 1.01 | locus YIL073C, strain SPO22, hits give low values 1.01 | locus YIL125W, strain kgd1, hits give low values 0.994 | locus YIR030C, strain dcg1, hits give low values 0.984 | locus YJL092W, strain hpr5, hits give low values 0.98 | locus YJL095W, strain BCK1 (second series), hits give low values 0.988 | locus YJL095W, strain BCK1, hits give low values 0.961 and 1 | locus YJL115W, strain asf1, hits give low values 0.98 | locus YJL129C, strain trk1, hits give low values 0.984 | locus YJL134W, strain LCB3, hits give low values 0.984 | locus YJL154C, strain vps35, hits give low values 0.978 | locus YJL164C, strain tpk1, hits give low values 0.987 | locus YJL166W, strain qcr8, hits give low values 1.01 | locus YJL168C, strain set2, hits give low values 0.988 | locus YJL187C, strain SWE1 (second series), hits give low values 0.972 | locus YJL187C, strain SWE1, hits give low values 0.983 | locus YJR043C, strain POL32, hits give low values 1.03 | locus YJR066W, strain TOR1, hits give low values 0.973 | locus YKL009W, strain mrt4, hits give low values 0.974 | locus YKL068W, hits give low values 0.983 | locus YKL085W, strain MDH1 (second series), hits give low values 1 | locus YKL085W, strain MDH1, hits give low values 1 | locus YKL160W, strain elf1, hits give low values 1.03 | locus YKR001C, strain vps1, hits give low values 0.996 | locus YKR026C, strain gcn3, hits give low values 0.989 | locus YKR091W, strain srl3, hits give low values 0.991 | locus YLL001W, strain dnm1, hits give low values 1.01 | locus YLL026W, hits give low values 0.991 | locus YLL041C, strain sdh2, hits give low values 0.985 | locus YLR027C, strain aat2, hits give low values 0.995 | locus YLR039C, strain RIC1, hits give low values 1.15 | locus YLR058C, strain SHM2, hits give low values 0.992 | locus YLR102C, strain apc9, hits give low values 0.999 | locus YLR113W, strain HOG1, hits give low values 1.01 | locus YLR221C, strain rsa3, hits give low values 1.04 | locus YLR258W, strain gsy2, hits give low values 1.01 | locus YLR262C, strain YPT6 (second series), hits give low values 1.03 | locus YLR262C, strain YPT6, hits give low values 1.09 | locus YLR268W, strain sec22, hits give low values 0.992 | locus YLR320W, strain mms22, hits give low values 1.05 | locus YLR330W, strain CHS5, hits give low values 0.987 | locus YLR342W, strain FKS1 (second series), hits give low values 1.01 | locus YLR342W, strain FKS1, hits give low values 0.989 | locus YLR357W, strain rsc2, hits give low values 0.96 | locus YLR370C, strain arc18, hits give low values 1.01 | locus YLR371W, strain rom2, hits give low values 1 | locus YLR384C, strain iki3, hits give low values 0.994 | locus YLR418C, strain cdc73, hits give low values 0.956 | locus YML016C, strain PPZ1, hits give low values 0.983 | locus YML032C, strain rad52, hits give low values 1.02 | locus YML120C, strain ndi1, hits give low values 1.01 | locus YML124C, strain tub3, hits give low values 1.02 | locus YMR058W, strain fet3, hits give low values 0.978 | locus YMR078C, strain ctf18, hits give low values 0.98 | locus YMR125W, strain sto1, hits give low values 0.961 | locus YMR129W, hits give low values 0.977 | locus YMR205C, strain PFK2, hits give low values 1.03 | locus YMR223W, strain ubp8, hits give low values 0.968 | locus YMR231W, strain pep5, hits give low values 0.996 | locus YMR263W, strain SAP30, hits give low values 0.971 | locus YMR307W, strain GAS1, hits give low values 1.14 | locus YNL067W, strain RPL9B, hits give low values 0.974 | locus YNL071W, strain lat1, hits give low values 0.983 | locus YNL183C, strain NPR1, hits give low values 0.964 | locus YNL209W, strain ssb2, hits give low values 0.988 | locus YNL233W, strain BNI4, hits give low values 0.975 | locus YNL248C, strain rpa49, hits give low values 0.98 | locus YNL250W, strain rad50, hits give low values 0.969 | locus YNL271C, strain bni1, hits give low values 0.984 | locus YNL298W, strain CLA4, hits give low values 0.985 | locus YNL307C, strain MCK1, hits give low values 0.992 | locus YNL322C, strain KRE1 (second series), hits give low values 1.01 | locus YNL322C, strain KRE1, hits give low values 1.01 | locus YNR049C, strain mso1, hits give low values 0.989 | locus YNR052C, strain pop2, hits give low values 0.984 | locus YOL006C, strain TOP1, hits give low values 0.946 | locus YOL012C, strain htz1 0.957 | locus YOL147C, strain pex11, hits give low values 0.986 | locus YOR001W, strain rrp6, hits give low values 0.937 | locus YOR061W, strain CKA2, hits give low values 1 | locus YOR069W, strain VPS5, hits give low values 0.992 | locus YOR070C, strain gyp1, hits give low values 0.998 | locus YOR080W, strain dia2, hits give low values 1 | locus YOR083W, strain WHI5, hits give low values 1.04 | locus YOR106W, strain vam3, hits give low values 1.03 | locus YOR136W, strain idh2, hits give low values 0.983 | locus YOR144C, strain elg1, hits give low values 0.983 | locus YOR184W, strain ser1, hits give low values 1.01 | locus YOR231W, strain MKK1, hits give low values 1.01 | locus YOR265W, strain rbl2, hits give low values 1.01 | locus YOR270C, strain vph1, hits give low values 0.999 | locus YOR290C, strain snf2, hits give low values 0.93 | locus YOR316C, strain cot1, hits give low values 0.985 | locus YPL051W, strain arl3, hits give low values 1.02 | locus YPL055C, strain LGE1, hits give low values 0.994 | locus YPL078C, strain atp4, hits give low values 1.02 | locus YPL106C, strain sse1, hits give low values 0.985 | locus YPL240C, strain hsp82, hits give low values 1.01 | locus YPL241C, strain CIN2, hits give low values 0.991 | locus YPL256C, strain CLN2, hits give low values 1.02 | locus YPR119W, strain clb2, hits give low values 0.986 | locus YPR141C, strain kar3, hits give low values 0.965 | locus YPR163C, strain tif3, hits give low values 0.987 | locus YPR167C, strain met16, hits give low values 0.99 | strain wtn01, hits give low values 0.974

From PubChem BioAssay AID1159580 (chemical genetic matrix, 2015)
